{"source": "PubChem BioAssay AID1159554", "about": "(Broad Institute, 2015)", "note": "In all, about 94,000 compounds went through this assay and about 2,100 (2.2%) were called active. This is one part of a sample in which actives are shown more often than they occur. Values without a mark were called inactive. Rule as the data show it: active = activity change below about -80%; inconclusive = no clear call, values can overlap the other calls; inactive = above that."}
{"assay": "P. falciparum Dd2 growth inhibitors, primary screen, SYBR Green fluorescence, single dose replicates (AID 1159554)", "conditions": "72 h, at 10 µM, hits give low values"}
{"molecule": "C[C@@H]1CN([C@@H](C)CO)S(=O)(=O)c2ccc(/C=C/c3ccccc3)cc2O[C@H]1CN(C)Cc1ccccc1", "activity change": "-58.4%"}
{"molecule": "CCC(=O)N(C)C[C@H]1Oc2cc(/C=C/c3ccccc3)ccc2S(=O)(=O)N([C@H](C)CO)C[C@@H]1C", "activity change": "-32.1%"}
{"molecule": "C[C@@H]1CCCCO[C@@H](CN(C)C(=O)Nc2cccc3ccccc23)[C@H](C)CN([C@@H](C)CO)C(=O)c2cc(NS(=O)(=O)c3ccccc3)ccc2O1", "activity change": "-2.21%"}
{"molecule": "COc1ccc2c3c(n(C)c2c1)[C@H](CO)N(Cc1ccccc1Cl)CC31CN(C(=O)CN(C)C)C1", "activity change": "-83.6% (active)"}
{"molecule": "CN1C(=O)c2cc(NC(=O)C3CCOCC3)ccc2OC[C@@H]2O[C@@H](CC(=O)NCC3CC3)CC[C@@H]21", "activity change": "6.17%"}
{"molecule": "C[C@@H]1CN([C@H](C)CO)C(=O)c2c(c3ccccc3n2C)-c2ccccc2CO[C@H]1CN(C)S(=O)(=O)c1ccccc1F", "activity change": "-58.8%"}
{"molecule": "COc1cccc(CN(C)C[C@H]2OCc3ccccc3-c3c(n(C)c4ccccc34)C(=O)N([C@@H](C)CO)C[C@@H]2C)c1", "activity change": "-62%"}
{"molecule": "CNC(=O)C[C@@H]1CC[C@@H]2[C@@H](COc3ccc(NC(=O)c4ccc5c(c4)OCO5)cc3C(=O)N2C)O1", "activity change": "-13.2%"}
{"molecule": "CCS(=O)(=O)N1CC2(CN(C(=O)c3ccc(F)cc3)[C@H](CO)c3c2c2ccc(OC)cc2n3C)C1", "activity change": "-2.54%"}
{"molecule": "C[C@H](CO)N1C[C@H](C)[C@@H](CN(C)S(C)(=O)=O)OCCCC[C@H](C)Oc2ccc(NC(=O)Nc3cccc4ccccc34)cc2C1=O", "activity change": "11.4%"}
{"molecule": "C/C=C/c1ccccc1[C@H]1[C@@H](C#N)N(C(C)=O)[C@@H]1CO", "activity change": "7.51%"}
{"molecule": "COc1ccc(-c2ccc3c(c2)O[C@H](CN(C)Cc2ccccc2C(=O)O)[C@H](C)CN([C@@H](C)CO)S3(=O)=O)cc1", "activity change": "-14.1%"}
{"molecule": "CO[C@H]1CN(C)C(=O)c2cc(NC(=O)Nc3cccc(F)c3)ccc2OC[C@H](C)N(C(C)=O)C[C@H]1C", "activity change": "-27.3%"}
{"molecule": "COc1ccc(NC(=O)Nc2ccc3c(c2)C(=O)N([C@H](C)CO)C[C@@H](C)[C@H](CN(C)C(=O)Nc2ccc(C(F)(F)F)cc2)OCCCC[C@@H](C)O3)cc1", "activity change": "-69%"}
{"molecule": "C[C@H](CO)N1C[C@H](C)[C@@H](CN(C)Cc2ccc(Cl)c(Cl)c2)Oc2ccc(NC(=O)Nc3ccc(C(F)(F)F)cc3)cc2CC1=O", "activity change": "-87.2% (active)"}
{"molecule": "CCCNC(=O)NC[C@H]1[C@H](c2ccc(C3=CCCCC3)cc2)[C@H](CO)N1C(C)=O", "activity change": "-9.89%"}
{"molecule": "COc1ccc(S(=O)(=O)N(C)C[C@H]2OCCCC[C@H](C)Oc3ccc(NC(=O)CCC(F)(F)F)cc3C(=O)N([C@@H](C)CO)C[C@@H]2C)cc1", "activity change": "-55.8%"}
{"molecule": "COc1ccc(-c2ccc([C@@H]3[C@@H](C#N)N(C(=O)C4CCCCC4)[C@H]3CO)cc2)cc1", "activity change": "-30.1%"}
{"molecule": "C[C@H]1CN([C@@H](C)CO)C(=O)c2cccc(NC(=O)CCCCCC(=O)Nc3ccccc3N)c2O[C@@H]1CN(C)CC1CCCCC1", "activity change": "-83.5% (active)"}
{"molecule": "O=C(c1cccc(F)c1)N1C[C@H]2[C@@H](c3ccccc31)[C@@H](CO)N2C(=O)Cc1ccccc1", "activity change": "0.269%"}
{"molecule": "Cc1ccc(S(=O)(=O)Nc2ccc3c(c2)C(=O)N([C@@H](C)CO)C[C@@H](C)[C@@H](CN(C)Cc2ccc(C(=O)Nc4ccccc4N)cc2)O3)cc1", "activity change": "-61.1%"}
{"molecule": "Cc1ccccc1S(=O)(=O)NCC[C@@H]1CC[C@H](NC(=O)C2CCCCC2)[C@@H](CO)O1", "activity change": "7.15%"}
{"molecule": "C[C@@H]1CN([C@@H](C)CO)C(=O)c2cccc(NC(=O)Nc3ccc(F)cc3)c2O[C@@H]1CN(C)C(=O)Nc1ccccc1", "activity change": "-36.1%"}
{"molecule": "COc1ccc(-c2ccccc2[C@H]2[C@@H](CO)N(C(=O)C3CCC3)[C@H]2C#N)cc1", "activity change": "17.9%"}
{"molecule": "COc1ccc2c3c(n(C)c2c1)[C@H](CO)NCC31CN(Cc2cc(F)ccc2F)C1", "activity change": "23%"}
{"molecule": "CCCc1cn(CC[C@H]2CC[C@@H](NC(=O)C3CCOCC3)[C@@H](CO)O2)nn1", "activity change": "-3.07%"}
{"molecule": "O=C1CN(Cc2ccc(F)cc2)C[C@H]2[C@@H](c3ccc(Br)cc3)[C@H](CO)N12", "activity change": "-35.6%"}
{"molecule": "Cc1ccc(S(=O)(=O)N(C)C[C@H]2OCCCC[C@H](C)Oc3ccc(NS(=O)(=O)c4c(C)noc4C)cc3C(=O)N([C@H](C)CO)C[C@@H]2C)cc1", "activity change": "-35.7%"}
{"molecule": "CCCNC(=O)N(C)C[C@H]1Oc2ncc(-c3ccc(F)cc3)cc2C(=O)N([C@H](C)CO)C[C@H]1C", "activity change": "0.175%"}
{"molecule": "COc1ccc(CN(C)C[C@@H]2OCCCC[C@@H](C)Oc3ccc(NC(=O)Nc4ccc(OC)cc4)cc3C(=O)N([C@@H](C)CO)C[C@@H]2C)cc1", "activity change": "-76.5%"}
{"molecule": "C[C@H]1CN([C@@H](C)CO)C(=O)c2cccc(NC(=O)c3ccc(-c4nccs4)cc3)c2O[C@H]1CN(C)Cc1ccc(C(=O)O)cc1", "activity change": "24%"}
{"molecule": "Cc1noc(C)c1S(=O)(=O)Nc1ccc2c(c1)C(=O)N([C@@H](C)CO)C[C@H](C)[C@H](CN(C)Cc1ccc(C(=O)Nc3ccccc3N)cc1)O2", "activity change": "-52.6%"}
{"molecule": "CNC(=O)C[C@@H]1CC[C@@H]2[C@H](COC[C@@H](O)CN2S(=O)(=O)c2ccccc2Cl)O1", "activity change": "24.5%"}
{"molecule": "C[C@@H]1CN([C@@H](C)CO)C(=O)c2c(c3ccccc3n2C)-c2ccccc2CO[C@@H]1CN(C)S(=O)(=O)c1ccc(F)cc1", "activity change": "-60.8%"}
{"molecule": "COc1ccc(S(=O)(=O)N(C)C[C@H]2Oc3c(NC(=O)Nc4cccc5ccccc45)cccc3C(=O)N([C@@H](C)CO)C[C@H]2C)cc1", "activity change": "-88.1% (active)"}
{"molecule": "Cc1ccc(S(=O)(=O)N(C)C[C@H]2OCCCC[C@@H](C)Oc3ccc(NC(=O)Nc4ccc(F)cc4)cc3C(=O)N([C@@H](C)CO)C[C@H]2C)cc1", "activity change": "-68.1%"}
{"molecule": "COc1ccc2c3c([nH]c2c1)[C@@H](CO)N(Cc1ccccc1F)CC31CN(C(=O)C2CC2)C1", "activity change": "-48%"}
{"molecule": "C[C@@H]1CN([C@@H](C)CO)S(=O)(=O)c2ccc(C#Cc3ccccc3F)cc2O[C@H]1CN(C)C(=O)c1ccc2c(c1)OCO2", "activity change": "-85.3% (active)"}
{"molecule": "CCCN1C[C@@H](C)[C@@H](OC)CN(C)C(=O)c2ccc(NC(=O)c3ccc(F)cc3)cc2OC[C@@H]1C", "activity change": "-14.3%"}
{"molecule": "COCC(=O)Nc1ccc2c(c1)C(=O)N(C)[C@H]1CC[C@@H](CC(=O)Nc3cn(C)nc3C)O[C@@H]1CO2", "activity change": "-1.96%"}
{"molecule": "CCCNC(=O)N1[C@H](CO)[C@H]2c3ccccc3N(C(=O)Nc3cccc(Cl)c3)C[C@H]21", "activity change": "6.16%"}
{"molecule": "COc1ccc(S(=O)(=O)N(C)C[C@@H]2Oc3c(NC(=O)NC(C)C)cccc3C(=O)N([C@@H](C)CO)C[C@@H]2C)cc1", "activity change": "-6.46%"}
{"molecule": "C[C@H]1CN([C@@H](C)CO)C(=O)Cc2cc(NS(=O)(=O)c3ccccc3)ccc2O[C@@H]1CN(C)Cc1ccc(C(=O)Nc2ccccc2N)cc1", "activity change": "-81.4% (active)"}
{"molecule": "O=C1CN(S(=O)(=O)c2ccccc2)C[C@H]2[C@H](c3ccc(C4=CCCC4)cc3)[C@@H](CO)N12", "activity change": "5.25%"}
{"molecule": "C[C@@H]1CN([C@@H](C)CO)S(=O)(=O)c2ccc(/C=C/c3ccccc3)cc2O[C@H]1CN(C)Cc1cccnc1", "activity change": "-90.5% (active)"}
{"molecule": "C[C@H]1CN([C@@H](C)CO)C(=O)Cc2cc(NC(=O)Nc3cccc4ccccc34)ccc2O[C@H]1CN(C)CC1CC1", "activity change": "-71.1%"}
{"molecule": "COc1cccc(-c2ccc3n(c2=O)C[C@H]2[C@H](CO)[C@@H](C(=O)NC4CCCC4)[C@@H]3N2C)c1", "activity change": "2.57%"}
{"molecule": "C[C@@H]1CN([C@H](C)CO)S(=O)(=O)c2ccc(C3=CCCC3)cc2O[C@H]1CN(C)C(=O)Nc1ccc2c(c1)OCO2", "activity change": "-57.4%"}
{"molecule": "O=C(c1ccccc1)N1CC(=O)N2[C@@H](CO)[C@H](c3ccc(C#CC4CC4)cc3)[C@@H]2C1", "activity change": "16.5%"}
{"molecule": "CO[C@@H]1CN(C)C(=O)c2ccc(NC(=O)Nc3cc(Cl)cc(Cl)c3)cc2OC[C@H](C)NC[C@H]1C", "activity change": "-84.1% (active)"}
{"molecule": "CCCNC(=O)[C@@H]1[C@@H](CO)[C@@H]2Cn3c(ccc(-c4cccc(OC)c4)c3=O)[C@H]1N2C(=O)NCCC", "activity change": "8.98%"}
{"molecule": "CC(=O)N1Cc2cc(C(=O)NCc3cc(F)cc(F)c3)nc(-c3cccc(C4=CCCC4)c3)c2[C@@H]1CCO", "activity change": "-66.6%"}
{"molecule": "CCS(=O)(=O)N1CC(=O)N2[C@H](CO)[C@@H](c3ccc(C#CC4CCCC4)cc3)[C@@H]2C1", "activity change": "-15.8%"}
{"molecule": "CO[C@@H]1CN(C)C(=O)c2cc(NC(=O)C3CCOCC3)ccc2OC[C@H](C)N(Cc2cccnc2)C[C@@H]1C", "activity change": "14.9%"}
{"molecule": "O=C(Nc1ccccc1)N[C@@H]1CC[C@H](CCn2cc(-c3ccccc3F)nn2)O[C@@H]1CO", "activity change": "-68%"}
{"molecule": "Cc1ccc(-c2ccccc2[C@H]2[C@@H](C#N)N(c3ncc(-c4ccccc4)s3)[C@@H]2CO)cc1", "activity change": "-65.2%"}
{"molecule": "CCC(=O)N1CC2(C1)CN(Cc1cc(F)ccc1F)[C@@H](CO)c1[nH]c3cc(OC)ccc3c12", "activity change": "-89.9% (active)"}
{"molecule": "CCC(=O)N(C)C[C@H]1Oc2ncc(C#CC(C)C)cc2C(=O)N([C@@H](C)CO)C[C@H]1C", "activity change": "34.1%"}
{"molecule": "COc1ccc2c3c([nH]c2c1)[C@@H](CO)N(C(C)=O)CC31CCN(Cc2ccccc2Cl)CC1", "activity change": "-38.2%"}
{"molecule": "COc1cccc(-c2cn(CC[C@@H]3CC[C@@H](NC(C)=O)[C@@H](CO)O3)nn2)c1", "activity change": "-3.98%"}
{"molecule": "CC(=O)N(C)C[C@@H]1Oc2cc(C#Cc3ccccc3F)ccc2S(=O)(=O)N([C@@H](C)CO)C[C@@H]1C", "activity change": "-36.8%"}
{"molecule": "C[C@H](CO)N1C[C@H](C)[C@H](CN(C)CC2CCCCC2)Oc2ccc(NC(=O)CCCCCC(=O)Nc3ccccc3N)cc2CC1=O", "activity change": "-32.3%"}
{"molecule": "COc1ccc(NC(=O)N(C)C[C@H]2Oc3c(NC(=O)NC(C)C)cccc3C(=O)N([C@@H](C)CO)C[C@H]2C)cc1", "activity change": "-84.2% (active)"}
{"molecule": "O=C(Cc1ccncc1)N1C[C@@H]2N[C@H](C1)C2c1ccc(-c2ccc(F)cc2)cc1", "note": "(some centres undefined)", "activity change": "-75.3%"}
{"molecule": "COc1ccc2c3c(n(C)c2c1)[C@H](CO)NCC31CN(S(=O)(=O)c2cccc(C)c2)C1", "activity change": "21.6%"}
{"molecule": "Cc1noc(C)c1NC(=O)N(C)C[C@H]1Oc2ccc(NC(=O)Cn3cnnn3)cc2CC(=O)N([C@H](C)CO)C[C@@H]1C", "activity change": "26.5%"}
{"molecule": "C[C@H]1CN([C@@H](C)CO)S(=O)(=O)c2ccc(C#Cc3ccccc3)cc2O[C@@H]1CN(C)C(=O)C1CC1", "activity change": "-86.3% (active)"}
